Measurements taken from PubChem BioAssay (NCATS).
Results filed as inconclusive are left out. Active and inactive are the calls of the source. Calls come from the whole dose curve; as a rule, active = well fitted inhibition curve with a large enough effect; inconclusive = small, poorly fitted or top-dose-only effect; inactive = flat fitted curve, though single readings scatter.

What was measured:
Test in all cases: qHTS profiling for inhibitors of Plasmodium falciparum proliferation (AID 504749); note: nearly all actives have a fitted effect of over 60% in size
7G8 = details: P. falciparum in erythrocytes, SYBR Green DNA, 72 h; series mostly up to 12.8 µM
Method in brief: (§1)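 Readout was DNA-dye fluorescence from lysed cultures, ex 485/em 535 nm. Parasitized red cells had grown 72 h with compound; data scaled between 0.29 uM artemisinin and DMSO wells and corrected using vehicle-only plates.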

AA1029 = details: P. falciparum in erythrocytes, SYBR Green DNA, 72 h; series mostly up to 28.7 µM
Method in brief: as §1

CP191 = details: P. falciparum in erythrocytes, SYBR Green DNA, 72 h; series mostly up to 28.7 µM
Method in brief: as §1

CP211 = details: P. falciparum in erythrocytes, SYBR Green DNA, 72 h; series mostly up to 28.7 µM
Method in brief: as §1

CP217 = details: P. falciparum in erythrocytes, SYBR Green DNA, 72 h; series mostly up to 28.7 µM
Method in brief: as §1

CP250 = details: P. falciparum in erythrocytes, SYBR Green DNA, 72 h; series mostly up to 12.8 µM
Method in brief: as §1

CP252 = details: P. falciparum in erythrocytes, SYBR Green DNA, 72 h; series mostly up to 12.8 µM
Method in brief: as §1

CP256 = details: P. falciparum in erythrocytes, SYBR Green DNA, 72 h; series mostly up to 28.7 µM
Method in brief: as §1

CP291 = details: P. falciparum in erythrocytes, SYBR Green DNA, 72 h; series mostly up to 28.7 µM
Method in brief: as §1

CP297 = details: P. falciparum in erythrocytes, SYBR Green DNA, 72 h; series mostly up to 28.7 µM
Method in brief: as §1

CP315 = details: P. falciparum in erythrocytes, SYBR Green DNA, 72 h; series mostly up to 28.7 µM
Method in brief: as §1

CP329 = details: P. falciparum in erythrocytes, SYBR Green DNA, 72 h; series mostly up to 28.7 µM
Method in brief: as §1

DIV14 = details: P. falciparum in erythrocytes, SYBR Green DNA, 72 h; series mostly up to 28.7 µM
Method in brief: as §1

DIV17 = details: P. falciparum in erythrocytes, SYBR Green DNA, 72 h; series mostly up to 28.7 µM
Method in brief: as §1

FAB9 = details: P. falciparum in erythrocytes, SYBR Green DNA, 72 h; series mostly up to 28.7 µM
Method in brief: as §1

JCK = details: P. falciparum in erythrocytes, SYBR Green DNA, 72 h; series mostly up to 28.7 µM
Method in brief: as §1

N140 = details: P. falciparum in erythrocytes, SYBR Green DNA, 72 h; series mostly up to 28.7 µM
Method in brief: as §1

PC15 = details: P. falciparum in erythrocytes, SYBR Green DNA, 72 h; series mostly up to 28.7 µM
Method in brief: as §1

SC27B = details: P. falciparum in erythrocytes, SYBR Green DNA, 72 h; series mostly up to 28.7 µM
Method in brief: as §1

TAB165 = details: P. falciparum in erythrocytes, SYBR Green DNA, 72 h; series mostly up to 28.7 µM
Method in brief: as §1

Measured: Potency

C[C@]12CC[C@H]3[C@@H](CCC4=CC(=O)CC[C@@]43C)[C@@H]1CC[C@@H]2O
inactive: all assays above
